A number with no mark means an inactive call. Active and inactive are the calls of the source. Cut-off read from the data, not from the text of the source, unless noted: active = inhibition above about 33%; inactive = the rest.

Among the data in PubChem BioAssay are inhibition values, retold here.

Experiment [1] in a line: StAR promoter reporter inhibitors, counter-screen for LRH-1 inverse agonist project, cell-based, luminescence, high throughput (AID 651611; in the data active = inhibition above about 28%). As to conditions: StAR promoter luciferase reporter counterscreen, at 3.6 µM, hits give high values. Background: The purpose of a counterscreen is to sort out artefacts and off-target activity.
In experiment [2] the target is Nuclear receptor subfamily 5 group A member 2 (Homo sapiens) (UniProt O00482). The experiment can be described thus: NR5A2 activity suppression in reporter cells – cell-based, luminescence, confirmation (AID 651613; in the data active = inhibition above about 42%;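 note: HEK293T cells co-transfected with LRH-1 and StAR promoter luciferase reporter; 0% = vehicle wells and 100% = parental cells lacking receptor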). The settings on record: cell-based LRH-1 luciferase reporter, inverse agonism; at 3.6 µM; hits give high values. A general note: Reporter assays use an easily measured gene product as a stand-in for the process of interest.

The target of experiment [3] is Steroidogenic factor 1 (Homo sapiens) (UniProt Q13285). The experiment can be described thus: inverse agonism at SF1 nuclear receptor – cell-based, luminescence, high throughput, counter-screen for LRH-1 inverse agonist project (AID 651614; in the data active = inhibition above about 44%;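 note: cells cotransfected with StAR promoter reporter and SF1 expression vector; 0% = vehicle on cells with receptor and 100% = vehicle on cells lacking receptor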). As to conditions: cell-based SF1 luciferase reporter, at 3.6 µM, hits give high values.
Experiment [4] in a line: compounds suppressing VP16-driven luciferase signal – cell-based, luminescence, high throughput, counter-screen for LRH-1 inverse agonist project (AID 651615). As to conditions: Gal4-VP16 luciferase reporter cells, at 3.6 µM, hits give high values.

Chain of Nuclear receptor subfamily 5 group A member 2 (Homo sapiens) (O00482 whole entry, looked up): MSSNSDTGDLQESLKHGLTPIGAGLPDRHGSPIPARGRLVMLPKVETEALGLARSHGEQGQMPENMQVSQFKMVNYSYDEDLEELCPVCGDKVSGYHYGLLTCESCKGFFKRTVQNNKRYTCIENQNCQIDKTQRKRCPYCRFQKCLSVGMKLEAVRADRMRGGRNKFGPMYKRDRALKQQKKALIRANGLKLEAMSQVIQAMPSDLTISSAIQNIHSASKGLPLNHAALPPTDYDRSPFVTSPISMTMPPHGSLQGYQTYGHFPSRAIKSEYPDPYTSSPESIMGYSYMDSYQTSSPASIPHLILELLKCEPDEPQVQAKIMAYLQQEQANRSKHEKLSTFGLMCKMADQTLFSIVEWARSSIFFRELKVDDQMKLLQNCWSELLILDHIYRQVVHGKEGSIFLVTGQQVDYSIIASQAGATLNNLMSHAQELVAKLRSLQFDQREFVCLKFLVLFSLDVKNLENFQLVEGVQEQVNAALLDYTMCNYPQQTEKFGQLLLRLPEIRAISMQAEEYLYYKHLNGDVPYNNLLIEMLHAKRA
Chain of Steroidogenic factor 1 (Homo sapiens) (Q13285 whole entry, looked up, the tested form may be a part): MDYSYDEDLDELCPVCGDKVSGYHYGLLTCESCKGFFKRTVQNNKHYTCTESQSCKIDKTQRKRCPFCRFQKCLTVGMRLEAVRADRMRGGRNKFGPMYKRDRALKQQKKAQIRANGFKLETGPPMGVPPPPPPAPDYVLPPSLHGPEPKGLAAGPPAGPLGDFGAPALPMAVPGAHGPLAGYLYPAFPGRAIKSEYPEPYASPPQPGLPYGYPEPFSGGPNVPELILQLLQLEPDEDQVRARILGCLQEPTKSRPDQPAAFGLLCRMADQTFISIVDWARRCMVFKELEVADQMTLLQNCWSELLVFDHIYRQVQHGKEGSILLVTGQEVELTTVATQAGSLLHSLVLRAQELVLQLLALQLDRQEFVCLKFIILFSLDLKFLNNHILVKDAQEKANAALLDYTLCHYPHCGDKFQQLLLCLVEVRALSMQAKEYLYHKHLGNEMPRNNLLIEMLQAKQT

`O=C(C1=C[C@@H](C2CCCCC2)C[C@@H](OCc2ccc(CO)cc2)O1)N1CCN(Cc2ccc3c(c2)OCO3)CC1`: the inhibition (commonly the relative decrease from the control value, in per cent) is 12% in experiment [1], 46.2% (active) in experiment [2], 40.6% in experiment [3] and 4.7% in experiment [4].

As for `COc1cccc(NC(=O)c2oc3ccccc3c2NC(=O)C2CC2)c1`, the inhibition in experiment [1] was -5.29%; in experiment [2] it was 50.6% (active); in experiment [3], 47.1% (active); in experiment [4] it was -8.83%.

As for `CCCCCOc1ccc(Br)cc1CSC(=N)N`, the inhibition in experiment [1] is 41.5% (active); in experiment [2], 99.7% (active); in experiment [3], 66.2% (active); in experiment [4] it was 84% (active).

As to `O=C(COc1ccc2c3c(c(=O)oc2c1)CCCC3)NCc1ccccn1`, the inhibition in experiment [1] is 2.43%; in experiment [2], 57.6% (active); in experiment [3], 56.7% (active); in experiment [4], -9.09%.

For the compound `COc1ccc(C2(C)NC(=O)N(CC(=O)Nc3ccc(C)cc3Br)C2=O)cc1OC` (stereo not drawn), the inhibition was 15.7% in experiment [1], 40.8% in experiment [2], 28.4% in experiment [3] and 0.45% in experiment [4].

Consider `O=C(CSc1cc(Cl)ccc1Cl)Nc1ccc(N2CCOCC2)cc1`, for which the inhibition is 1.91% in experiment [1], 63.9% (active) in experiment [2], 65.3% (active) in experiment [3] and 3.31% in experiment [4].

With `C#Cc1cccc(Nc2nc(NC(C)C)nc3ccsc23)c1`, the inhibition in experiment [1] is 17.7%; in experiment [2], 63.6% (active); in experiment [3], 60.9% (active); in experiment [4] it was 20.3%.

Consider `Cc1ccc2[nH]c3c(c2c1)CCN1C(=O)OC(C)(C)C31C` (stereo not drawn), for which the inhibition in experiment [1] was 10.6%; in experiment [2], 53.7% (active); in experiment [3], 49% (active); in experiment [4], -1.39%.

On to `CCCc1nnc(SCC(=O)Nc2ccc(OC)cc2)o1`, for which the inhibition in experiment [1] is 5.23%; in experiment [2], 42.6% (active); in experiment [3] it was 45% (active); in experiment [4], -8.5%.

For `CCCCCCCCn1c2c(c(=N)c3ccccc31)CCC2`, the inhibition is 78.5% (active) in experiment [1], 110% (active) in experiment [2], 92.8% (active) in experiment [3] and 92.1% (active) in experiment [4].

On to `CCOC(=O)c1cc(-c2ccncc2)nc2c1c(C)nn2-c1ccccn1`, for which the inhibition in experiment [1] is 14.2%; in experiment [2], 44.6% (active); in experiment [3], 48% (active); in experiment [4], 13.1%.

For `O=C(Nc1ccccc1Cl)c1ccc([N+](=O)[O-])o1`, the inhibition in experiment [1] was 29.4% (active); in experiment [2] it was 63.9% (active); in experiment [3], 75.9% (active); in experiment [4] it was -5.01%.

For `O=C(COC(=O)c1ccc[n+]([O-])c1)Nc1ccc([N+](=O)[O-])cc1Cl`, the inhibition is 17.6% in experiment [1], 59.4% (active) in experiment [2], 56.2% (active) in experiment [3] and 1.26% in experiment [4].

As for `C[C@@H]1CN([C@@H](C)CO)S(=O)(=O)c2ccc(-c3ccc(C#N)cc3)cc2O[C@@H]1CN(C)Cc1ccccn1`, the inhibition in experiment [1] is 24.5%; in experiment [2], 51.8% (active); in experiment [3], 48% (active); in experiment [4] it was -14.3%.

As to `CCOC(=O)N1CCN(C(=O)CSc2nc3c([nH]c4ccccc43)c(=O)n2CC)CC1`, the inhibition in experiment [1] is 36.3% (active); in experiment [2], 63.7% (active); in experiment [3], 55.8% (active); in experiment [4] it was -25.2%.

As to `Nc1ccc(C(=O)NN2C(=O)[C@H](Cl)C2c2ccc(Cl)cc2)cc1` (stereo partly drawn), the inhibition was 8.81% in experiment [1], 43.1% (active) in experiment [2], 52.1% (active) in experiment [3] and -16.2% in experiment [4].

For the compound `COc1cc(N)c(Cl)cc1C(=O)OCC(=O)N1c2ccccc2NC(=O)C1(C)C`, the inhibition in experiment [1] was 11.8%; in experiment [2], 19.4%; in experiment [3] it was 11.5%; in experiment [4], -12.3%.

In the case of `O=C(NNc1ccc([N+](=O)[O-])cc1[N+](=O)[O-])c1ccco1`, the inhibition in experiment [1] was 12.4%; in experiment [2] it was 57.6% (active); in experiment [3] it was 60% (active); in experiment [4], 3.35%.

Turning to `Cc1cc(C)nc(SCC(=O)Nc2ccc(N3CCOCC3)c(Cl)c2)n1`, the inhibition is -5.17% in experiment [1], 67.5% (active) in experiment [2], 59.8% (active) in experiment [3] and 35.7% (active) in experiment [4].

Take `CCn1c(CN2CCN(c3ccc(Cl)cc3)CC2)nc2ccccc21`: the inhibition was 2.05% in experiment [1], 46% (active) in experiment [2], 36.1% in experiment [3] and 7.76% in experiment [4].

`COc1c(/C=N/NC(N)=S)c(C)nn1-c1ccccc1`: the inhibition was 1.43% in experiment [1], 39.5% in experiment [2], 27.9% in experiment [3] and -8.71% in experiment [4].

For `C/C(=N\NC(N)=S)c1ccncc1`, the inhibition was 6.9% in experiment [1], 54.2% (active) in experiment [2], 49% (active) in experiment [3] and 3.01% in experiment [4].

Regarding `O=C(Nc1ccc(N2CCN(C(=O)c3ccccc3)CC2)cc1)c1ccc([N+](=O)[O-])o1`, the inhibition is 22.4% in experiment [1], 64.8% (active) in experiment [2], 66.6% (active) in experiment [3] and -9.49% in experiment [4].

Take `Oc1ccc2ccccc2c1C=NCc1ccccc1`: the inhibition in experiment [1] is 22.8%; in experiment [2], 15.3%; in experiment [3], 16.9%; in experiment [4] it was 3.34%.

With `Cc1ccc(NC(=O)CSc2nnc(CCCCCNC(=O)OC(C)(C)C)o2)c(C)c1`, the inhibition is 12.2% in experiment [1], 47.9% (active) in experiment [2], 42.7% in experiment [3] and 4.4% in experiment [4].

As for `COc1cc2nc(/C=C/c3cc(OC)c(OC)c(OC)c3)sc2cc1SC`, the inhibition in experiment [1] was 35.7% (active); in experiment [2] it was 45.1% (active); in experiment [3], 58.6% (active); in experiment [4] it was -2.8%.

In the case of `O=C(CSc1nnnn1C1CCCC1)Nc1ccc2c(c1)OCCO2`, the inhibition in experiment [1] was -0.49%; in experiment [2] it was 44.7% (active); in experiment [3], 42.3%; in experiment [4], -30.9%.
